# Experimental data taken from publication PMC7862700, “An all-to-all approach to the identification of sequence-specific readers for epigenetic DNA modifications on cytosine”.
# How the values were obtained:
# Assay in all cases: DAPPL (digital affinity profiling via proximity ligation, sequencing); 10 mM Tris-HCl pH 7.5, 50 mM NaCl, 1 mM DTT, 4% glycerol, room temperature, 30 min; GST-TFs on glutathione beads, 16-mer random dsDNA library, 0.1% formaldehyde crosslink after washing; high values mean tight binding
# FLI1 = target: T1, FLI1 (Homo sapiens, UniProt Q01543 1-452); conditions: protein: recombinant; tags: N-terminal GST; dsDNA, one strand shown
# T1 sequence: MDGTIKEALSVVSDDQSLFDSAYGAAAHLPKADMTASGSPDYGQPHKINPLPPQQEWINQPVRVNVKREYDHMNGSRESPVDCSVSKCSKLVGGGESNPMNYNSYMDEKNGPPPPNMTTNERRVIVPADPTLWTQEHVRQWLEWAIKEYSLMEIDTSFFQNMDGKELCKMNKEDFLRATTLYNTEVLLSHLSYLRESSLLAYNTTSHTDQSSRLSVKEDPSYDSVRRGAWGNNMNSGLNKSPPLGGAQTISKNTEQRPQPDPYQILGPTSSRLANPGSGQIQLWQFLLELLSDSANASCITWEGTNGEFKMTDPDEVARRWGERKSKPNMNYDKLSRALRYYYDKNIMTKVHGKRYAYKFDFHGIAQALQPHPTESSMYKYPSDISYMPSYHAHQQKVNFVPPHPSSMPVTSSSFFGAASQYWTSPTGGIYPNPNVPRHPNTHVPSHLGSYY
# In short: (§1)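 In yeast, human transcription factors were expressed with a GST fusion, then pulled down on glutathione beads and given DNA barcodes. Pooled with a tag-only sample, they were exposed to 200 nmole of a 16-mer random double-stranded DNA library (Tris/NaCl/DTT/glycerol buffer, room temperature, 30 min), washed, crosslinked with 0.1% formaldehyde, proximity-ligated using BsaI/T4 ligase for 1 h at 37 °C, PCR-amplified and read on an Illumina NextSeq500. Each hexamer's frequency of reads for a factor, divided by the matching frequency for the tag-only sample, gives the binding signal.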
# ELK1 = target: T2, ELK1 (Homo sapiens, UniProt P19419 1-428); conditions: protein: recombinant; tags: N-terminal GST; dsDNA, one strand shown
# T2 sequence: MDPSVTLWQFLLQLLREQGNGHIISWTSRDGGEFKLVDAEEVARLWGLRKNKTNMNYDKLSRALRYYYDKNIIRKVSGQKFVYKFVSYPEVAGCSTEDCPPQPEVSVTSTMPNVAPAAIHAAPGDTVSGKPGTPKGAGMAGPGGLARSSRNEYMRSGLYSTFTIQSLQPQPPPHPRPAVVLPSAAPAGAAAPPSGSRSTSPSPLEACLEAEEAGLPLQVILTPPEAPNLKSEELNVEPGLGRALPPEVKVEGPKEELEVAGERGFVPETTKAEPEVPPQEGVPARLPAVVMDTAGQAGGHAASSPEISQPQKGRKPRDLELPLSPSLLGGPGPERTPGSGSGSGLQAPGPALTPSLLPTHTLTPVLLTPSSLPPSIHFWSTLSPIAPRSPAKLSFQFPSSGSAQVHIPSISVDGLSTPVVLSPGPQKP
# In short: as §1
# GABPA = target: T3, GABPA (Homo sapiens, UniProt Q06546 1-454); conditions: protein: recombinant; tags: N-terminal GST; dsDNA, one strand shown
# T3 sequence: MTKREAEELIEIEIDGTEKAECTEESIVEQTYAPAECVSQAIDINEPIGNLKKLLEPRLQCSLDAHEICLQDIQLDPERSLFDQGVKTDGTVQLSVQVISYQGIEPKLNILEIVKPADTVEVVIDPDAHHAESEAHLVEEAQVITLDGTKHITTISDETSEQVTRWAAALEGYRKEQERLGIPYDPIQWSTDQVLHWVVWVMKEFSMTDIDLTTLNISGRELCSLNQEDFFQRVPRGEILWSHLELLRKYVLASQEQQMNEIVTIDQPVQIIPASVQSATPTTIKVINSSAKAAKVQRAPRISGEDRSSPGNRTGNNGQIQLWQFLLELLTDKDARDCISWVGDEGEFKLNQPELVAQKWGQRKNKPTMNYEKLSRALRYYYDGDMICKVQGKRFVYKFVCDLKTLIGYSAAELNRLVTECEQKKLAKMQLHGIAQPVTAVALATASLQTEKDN
# In short: as §1
# ERG = target: T4, ERG (Homo sapiens, UniProt P11308 1-479); conditions: protein: recombinant; tags: N-terminal GST; dsDNA, one strand shown
# T4 sequence: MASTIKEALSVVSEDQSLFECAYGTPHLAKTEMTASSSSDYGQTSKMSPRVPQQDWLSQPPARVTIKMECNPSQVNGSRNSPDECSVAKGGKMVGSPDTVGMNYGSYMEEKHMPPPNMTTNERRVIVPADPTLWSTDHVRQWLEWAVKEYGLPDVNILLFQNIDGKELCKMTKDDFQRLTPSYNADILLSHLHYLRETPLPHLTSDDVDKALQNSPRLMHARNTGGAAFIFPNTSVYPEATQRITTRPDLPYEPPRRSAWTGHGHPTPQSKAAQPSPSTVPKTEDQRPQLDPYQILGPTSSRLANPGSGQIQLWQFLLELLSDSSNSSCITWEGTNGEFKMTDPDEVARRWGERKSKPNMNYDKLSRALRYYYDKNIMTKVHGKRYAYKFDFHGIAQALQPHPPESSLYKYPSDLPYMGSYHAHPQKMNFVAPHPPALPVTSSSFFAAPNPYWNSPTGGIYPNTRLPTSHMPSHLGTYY
# In short: as §1
# ELF1 = ELF1 (Homo sapiens, UniProt P32519 1-619); conditions: protein: recombinant; tags: N-terminal GST; dsDNA, one strand shown
# In short: as §1
# EHF = target: T5, EHF (Homo sapiens, UniProt Q9NZC4 1-300); conditions: protein: recombinant; tags: N-terminal GST; dsDNA, one strand shown
# T5 sequence: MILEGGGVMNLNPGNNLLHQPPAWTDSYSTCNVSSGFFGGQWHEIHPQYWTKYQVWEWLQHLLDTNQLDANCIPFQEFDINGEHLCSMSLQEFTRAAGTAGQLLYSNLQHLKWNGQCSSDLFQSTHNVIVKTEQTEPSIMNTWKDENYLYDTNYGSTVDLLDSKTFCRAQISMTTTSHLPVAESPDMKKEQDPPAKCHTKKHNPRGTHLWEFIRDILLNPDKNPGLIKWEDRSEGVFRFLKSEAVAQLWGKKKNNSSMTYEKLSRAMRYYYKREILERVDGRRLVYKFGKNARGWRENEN
# In short: as §1
# SPI1 = SPI1 (Homo sapiens, UniProt P17947 1-270); conditions: protein: recombinant; tags: N-terminal GST; dsDNA, one strand shown
# In short: as §1
# SPIB = SPIB (Homo sapiens, UniProt Q01892 1-262); conditions: protein: recombinant; tags: N-terminal GST; dsDNA, one strand shown
# In short: as §1
# ELK3 = target: T6, ELK3 (Homo sapiens, UniProt P41970 1-407); conditions: protein: recombinant; tags: N-terminal GST; dsDNA, one strand shown
# T6 sequence: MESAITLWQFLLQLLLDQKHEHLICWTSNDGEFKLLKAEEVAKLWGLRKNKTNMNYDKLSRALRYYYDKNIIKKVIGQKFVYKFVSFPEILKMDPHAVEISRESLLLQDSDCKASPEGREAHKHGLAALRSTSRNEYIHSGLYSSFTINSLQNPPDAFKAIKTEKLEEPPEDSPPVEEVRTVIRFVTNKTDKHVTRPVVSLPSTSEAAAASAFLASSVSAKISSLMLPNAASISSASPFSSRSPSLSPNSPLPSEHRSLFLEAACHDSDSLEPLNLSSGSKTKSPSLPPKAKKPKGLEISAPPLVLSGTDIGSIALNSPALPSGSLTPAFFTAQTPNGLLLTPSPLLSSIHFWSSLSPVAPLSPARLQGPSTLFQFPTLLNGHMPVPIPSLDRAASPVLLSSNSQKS
# In short: as §1
# FEV = target: T7, FEV (Homo sapiens, UniProt Q99581 1-238); conditions: protein: recombinant; tags: N-terminal GST; dsDNA, one strand shown
# T7 sequence: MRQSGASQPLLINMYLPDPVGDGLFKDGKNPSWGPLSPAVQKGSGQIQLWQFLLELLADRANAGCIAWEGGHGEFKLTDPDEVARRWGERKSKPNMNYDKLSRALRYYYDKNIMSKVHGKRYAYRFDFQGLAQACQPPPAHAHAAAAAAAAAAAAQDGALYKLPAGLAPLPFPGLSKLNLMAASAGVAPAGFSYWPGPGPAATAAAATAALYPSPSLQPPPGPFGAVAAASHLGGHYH
# In short: as §1
# ETV5 = ETV5 (Homo sapiens, UniProt P41161 1-510); conditions: protein: recombinant; tags: N-terminal GST; dsDNA, one strand shown
# In short: as §1
# HSF1 = HSF1 (Homo sapiens, UniProt Q00613 1-529); conditions: protein: recombinant; tags: N-terminal GST; chain copies: 3; dsDNA, one strand shown
# In short: as §1
# SPIC = target: T8, SPIC (Homo sapiens, UniProt Q8N5J4 1-248); conditions: protein: recombinant; tags: N-terminal GST; dsDNA, one strand shown
# T8 sequence: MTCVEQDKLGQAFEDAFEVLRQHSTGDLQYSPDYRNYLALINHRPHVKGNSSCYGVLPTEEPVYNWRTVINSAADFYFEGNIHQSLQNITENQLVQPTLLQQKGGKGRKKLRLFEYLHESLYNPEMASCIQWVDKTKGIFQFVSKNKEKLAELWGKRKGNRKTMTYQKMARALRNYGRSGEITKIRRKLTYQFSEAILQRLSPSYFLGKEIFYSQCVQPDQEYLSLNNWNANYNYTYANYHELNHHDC
# In short: as §1
# ELF4 = ELF4 (Homo sapiens, UniProt Q99607 1-663); conditions: protein: recombinant; tags: N-terminal GST; dsDNA, one strand shown
# In short: as §1
# ELK4 = target: T9, ELK4 (Homo sapiens, UniProt P28324-2 1-405); conditions: protein: recombinant; tags: N-terminal GST; dsDNA, one strand shown
# T9 sequence: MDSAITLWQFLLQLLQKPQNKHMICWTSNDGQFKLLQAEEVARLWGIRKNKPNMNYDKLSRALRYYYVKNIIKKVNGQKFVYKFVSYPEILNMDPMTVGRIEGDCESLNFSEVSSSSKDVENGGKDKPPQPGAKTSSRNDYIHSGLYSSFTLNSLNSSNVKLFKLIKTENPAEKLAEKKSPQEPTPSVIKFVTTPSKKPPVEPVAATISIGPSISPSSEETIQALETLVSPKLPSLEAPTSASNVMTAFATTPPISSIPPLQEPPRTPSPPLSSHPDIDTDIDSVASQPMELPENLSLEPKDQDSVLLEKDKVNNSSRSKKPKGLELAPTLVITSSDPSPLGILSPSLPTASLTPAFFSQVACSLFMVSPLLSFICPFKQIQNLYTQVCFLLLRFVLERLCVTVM
# In short: as §1
# ETV2 = target: T10, ETV2 (Homo sapiens, UniProt O00321 1-342); conditions: protein: recombinant; tags: N-terminal GST; dsDNA, one strand shown
# T10 sequence: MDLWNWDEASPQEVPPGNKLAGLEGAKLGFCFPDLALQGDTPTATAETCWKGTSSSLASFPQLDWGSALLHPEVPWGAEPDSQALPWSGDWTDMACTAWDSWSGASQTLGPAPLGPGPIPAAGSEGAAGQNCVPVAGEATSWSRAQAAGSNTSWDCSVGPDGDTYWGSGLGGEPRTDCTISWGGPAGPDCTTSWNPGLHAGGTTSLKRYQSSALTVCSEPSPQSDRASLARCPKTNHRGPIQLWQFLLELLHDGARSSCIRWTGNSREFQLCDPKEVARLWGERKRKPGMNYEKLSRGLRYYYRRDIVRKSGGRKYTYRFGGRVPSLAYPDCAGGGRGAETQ
# In short: as §1
# ELF3 = target: T11, ELF3 (Homo sapiens, UniProt P78545 1-371); conditions: protein: recombinant; tags: N-terminal GST; dsDNA, one strand shown
# T11 sequence: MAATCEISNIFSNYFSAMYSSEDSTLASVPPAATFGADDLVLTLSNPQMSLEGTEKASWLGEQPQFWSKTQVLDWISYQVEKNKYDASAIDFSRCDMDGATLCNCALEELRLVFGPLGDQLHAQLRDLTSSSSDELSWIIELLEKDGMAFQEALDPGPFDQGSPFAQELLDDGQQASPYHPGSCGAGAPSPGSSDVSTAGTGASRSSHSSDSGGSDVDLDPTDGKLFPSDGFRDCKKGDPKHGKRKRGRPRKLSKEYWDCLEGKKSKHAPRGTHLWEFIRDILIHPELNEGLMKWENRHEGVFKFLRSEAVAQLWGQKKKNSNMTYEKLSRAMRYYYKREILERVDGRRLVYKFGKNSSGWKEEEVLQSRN
# In short: as §1
# CRX = CRX (Homo sapiens, UniProt O43186 1-299); conditions: protein: recombinant; tags: N-terminal GST; dsDNA, one strand shown
# In short: as §1
# ETV1 = ETV1 (Homo sapiens, UniProt P50549 1-477); conditions: protein: recombinant; tags: N-terminal GST; dsDNA, one strand shown
# In short: as §1
# Sequence of ELF4 (Q99607 whole entry): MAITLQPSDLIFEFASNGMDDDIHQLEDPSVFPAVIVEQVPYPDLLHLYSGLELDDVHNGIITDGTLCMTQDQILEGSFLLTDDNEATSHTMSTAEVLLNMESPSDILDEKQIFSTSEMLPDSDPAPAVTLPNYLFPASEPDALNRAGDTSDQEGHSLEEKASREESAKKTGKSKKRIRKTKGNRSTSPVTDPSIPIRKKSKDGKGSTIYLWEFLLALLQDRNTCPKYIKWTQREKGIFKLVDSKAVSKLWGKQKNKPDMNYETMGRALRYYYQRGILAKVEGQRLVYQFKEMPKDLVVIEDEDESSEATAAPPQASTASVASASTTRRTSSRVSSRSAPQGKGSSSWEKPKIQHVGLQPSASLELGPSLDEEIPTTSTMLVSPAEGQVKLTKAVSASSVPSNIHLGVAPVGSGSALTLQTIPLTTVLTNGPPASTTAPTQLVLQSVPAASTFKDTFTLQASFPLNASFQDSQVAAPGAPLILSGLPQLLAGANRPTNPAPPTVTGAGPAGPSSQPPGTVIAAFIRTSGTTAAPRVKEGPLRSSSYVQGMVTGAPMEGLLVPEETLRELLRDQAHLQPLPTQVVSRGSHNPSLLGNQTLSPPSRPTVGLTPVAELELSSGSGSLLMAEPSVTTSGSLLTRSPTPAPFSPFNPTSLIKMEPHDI
# Sequence of CRX (O43186 whole entry): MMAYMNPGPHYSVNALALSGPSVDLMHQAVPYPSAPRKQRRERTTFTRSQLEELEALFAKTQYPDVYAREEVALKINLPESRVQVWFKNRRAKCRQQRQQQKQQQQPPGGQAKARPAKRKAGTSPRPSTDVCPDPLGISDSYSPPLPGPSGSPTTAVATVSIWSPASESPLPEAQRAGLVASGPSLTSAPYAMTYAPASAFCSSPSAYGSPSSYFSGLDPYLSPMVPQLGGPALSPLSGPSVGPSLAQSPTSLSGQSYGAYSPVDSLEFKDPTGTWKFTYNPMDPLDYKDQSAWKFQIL
# Sequence of SPIB (Q01892 whole entry): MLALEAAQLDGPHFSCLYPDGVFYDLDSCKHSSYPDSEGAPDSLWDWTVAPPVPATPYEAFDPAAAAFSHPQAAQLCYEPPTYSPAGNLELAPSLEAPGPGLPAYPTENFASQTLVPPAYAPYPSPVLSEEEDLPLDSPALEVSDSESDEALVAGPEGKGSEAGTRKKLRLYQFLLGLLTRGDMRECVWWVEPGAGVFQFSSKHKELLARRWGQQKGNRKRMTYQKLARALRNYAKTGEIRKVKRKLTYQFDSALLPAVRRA
# Sequence of ETV5 (P41161 whole entry): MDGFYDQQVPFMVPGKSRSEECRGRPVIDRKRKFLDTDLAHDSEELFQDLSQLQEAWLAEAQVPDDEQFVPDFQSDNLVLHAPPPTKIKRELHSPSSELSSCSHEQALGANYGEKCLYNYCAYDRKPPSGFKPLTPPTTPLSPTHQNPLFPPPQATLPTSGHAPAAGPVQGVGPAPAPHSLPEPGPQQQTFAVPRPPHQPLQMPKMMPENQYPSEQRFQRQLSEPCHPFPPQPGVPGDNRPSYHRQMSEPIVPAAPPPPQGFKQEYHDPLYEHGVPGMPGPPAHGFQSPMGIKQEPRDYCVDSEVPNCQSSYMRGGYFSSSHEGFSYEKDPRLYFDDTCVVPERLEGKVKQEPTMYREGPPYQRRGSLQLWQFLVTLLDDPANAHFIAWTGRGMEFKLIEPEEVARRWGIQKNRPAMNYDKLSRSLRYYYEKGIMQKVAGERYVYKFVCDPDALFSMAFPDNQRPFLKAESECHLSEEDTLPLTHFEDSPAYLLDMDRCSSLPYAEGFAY
# Sequence of HSF1 (Q00613 whole entry): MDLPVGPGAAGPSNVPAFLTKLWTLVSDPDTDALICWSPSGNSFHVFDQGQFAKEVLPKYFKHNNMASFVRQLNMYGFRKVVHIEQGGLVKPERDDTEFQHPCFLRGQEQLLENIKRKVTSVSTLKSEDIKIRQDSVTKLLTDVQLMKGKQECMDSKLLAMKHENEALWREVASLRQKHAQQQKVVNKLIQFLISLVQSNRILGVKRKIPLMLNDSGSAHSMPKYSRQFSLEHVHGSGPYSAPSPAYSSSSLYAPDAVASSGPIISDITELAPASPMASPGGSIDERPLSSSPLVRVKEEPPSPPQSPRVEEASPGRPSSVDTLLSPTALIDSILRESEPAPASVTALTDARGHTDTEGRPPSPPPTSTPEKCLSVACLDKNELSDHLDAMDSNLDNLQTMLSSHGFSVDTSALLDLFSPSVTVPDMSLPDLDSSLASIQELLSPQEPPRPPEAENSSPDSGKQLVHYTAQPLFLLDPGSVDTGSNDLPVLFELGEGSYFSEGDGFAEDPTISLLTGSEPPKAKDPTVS
# Sequence of ETV1 (P50549 whole entry): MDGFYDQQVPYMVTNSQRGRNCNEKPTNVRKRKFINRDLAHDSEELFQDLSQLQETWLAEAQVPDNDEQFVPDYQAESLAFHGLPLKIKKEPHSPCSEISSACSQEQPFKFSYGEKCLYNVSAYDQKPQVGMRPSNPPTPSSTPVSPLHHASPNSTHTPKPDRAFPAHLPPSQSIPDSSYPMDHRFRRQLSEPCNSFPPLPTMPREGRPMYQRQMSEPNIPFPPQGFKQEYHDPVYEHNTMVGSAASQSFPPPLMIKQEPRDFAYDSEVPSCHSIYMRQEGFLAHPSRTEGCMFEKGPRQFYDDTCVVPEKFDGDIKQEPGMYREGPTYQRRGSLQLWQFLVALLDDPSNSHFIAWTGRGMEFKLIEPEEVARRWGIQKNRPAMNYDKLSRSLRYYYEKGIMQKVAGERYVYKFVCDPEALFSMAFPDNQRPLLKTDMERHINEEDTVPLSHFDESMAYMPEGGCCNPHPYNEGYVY
# Sequence of ELF1 (P32519 whole entry): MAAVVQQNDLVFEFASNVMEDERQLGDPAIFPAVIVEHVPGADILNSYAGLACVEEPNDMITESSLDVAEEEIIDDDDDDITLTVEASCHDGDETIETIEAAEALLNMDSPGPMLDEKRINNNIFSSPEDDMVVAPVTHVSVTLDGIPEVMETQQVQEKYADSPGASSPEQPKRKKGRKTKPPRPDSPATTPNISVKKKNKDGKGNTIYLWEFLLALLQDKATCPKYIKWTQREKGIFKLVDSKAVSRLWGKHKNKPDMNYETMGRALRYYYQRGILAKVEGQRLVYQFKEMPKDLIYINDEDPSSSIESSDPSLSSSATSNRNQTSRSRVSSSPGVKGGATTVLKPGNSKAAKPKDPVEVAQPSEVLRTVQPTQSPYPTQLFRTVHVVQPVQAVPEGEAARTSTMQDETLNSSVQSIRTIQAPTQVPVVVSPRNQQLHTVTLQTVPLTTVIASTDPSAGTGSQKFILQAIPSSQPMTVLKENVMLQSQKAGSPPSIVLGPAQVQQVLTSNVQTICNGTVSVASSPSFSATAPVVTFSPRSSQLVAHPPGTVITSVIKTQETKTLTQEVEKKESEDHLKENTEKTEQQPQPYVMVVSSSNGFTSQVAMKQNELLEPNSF
sequence,measurement,setting,value
GTTAAC,binding signal,FLI1,"1.04 fold enrichment (6-mer frequency, TF over GST control)"
same,binding signal,ELK1,"1.22 fold enrichment (6-mer frequency, TF over GST control)"
same,binding signal,GABPA,"1.13 fold enrichment (6-mer frequency, TF over GST control)"
same,binding signal,ERG,"1.15 fold enrichment (6-mer frequency, TF over GST control)"
same,binding signal,ELF1,"1.14 fold enrichment (6-mer frequency, TF over GST control)"
same,binding signal,EHF,"1.11 fold enrichment (6-mer frequency, TF over GST control)"
same,binding signal,SPI1,"1.15 fold enrichment (6-mer frequency, TF over GST control)"
same,binding signal,SPIB,"1.12 fold enrichment (6-mer frequency, TF over GST control)"
same,binding signal,ELK3,"1.23 fold enrichment (6-mer frequency, TF over GST control)"
same,binding signal,FEV,"1.18 fold enrichment (6-mer frequency, TF over GST control)"
same,binding signal,ETV5,"1.19 fold enrichment (6-mer frequency, TF over GST control)"
same,binding signal,HSF1,"1.02 fold enrichment (6-mer frequency, TF over GST control)"
same,binding signal,SPIC,"1.11 fold enrichment (6-mer frequency, TF over GST control)"
same,binding signal,ELF4,"1.19 fold enrichment (6-mer frequency, TF over GST control)"
same,binding signal,ELK4,"1.25 fold enrichment (6-mer frequency, TF over GST control)"
same,binding signal,ETV2,"1.2 fold enrichment (6-mer frequency, TF over GST control)"
same,binding signal,ELF3,"1.21 fold enrichment (6-mer frequency, TF over GST control)"
same,binding signal,CRX,"1.15 fold enrichment (6-mer frequency, TF over GST control)"
same,binding signal,ETV1,"1.2 fold enrichment (6-mer frequency, TF over GST control)"
